APP transl inh – APP translation inhibition; SH-SY5Y APP 5'UTR-luciferase reporter, luminescence; inhibition, % at 2 µM; 0.82% of 190,000 active; AID 1285;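 active = inhibition above a set limit, derived from the sample mean plus 3 SD, cut at about 45% in these data; inconclusive = one replicate passes the limit while the other fails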
KLF5 inhibitor – kruppel-like factor 5 inhibition. DLD-1 KLF5 promoter-luciferase reporter, luminescence. inhibition, % at 5 µM. 0.23% of 290,000 active;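 active = inhibition above a per-plate limit of that plate's mean compound inhibition plus 3 SD, cut at about 60% in these data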;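 also: 0% = DMSO wells and 100% = LY294002 at 200 µM; higher means less KLF5 promoter-driven luciferase light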
Ba/F3 V617F tox – loss of viability in JAK2V617F-driven Ba/F3 cells. Ba/F3 EpoR-JAK2V617F viability, ATP luminescence. inhibition, % at 5.6 µM. 1.1% of 220,000 active. AID 1446;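 active = inhibition above the campaign mean plus 3 SD over all tested compounds, cut at about 24% in these data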;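 also: cytokine-independent growth of Ba/F3 cells driven by EpoR plus mutant JAK2; 0% = DMSO-treated cells and 100% = JAK inhibitor I control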
BaF3 tox – reduces parental Ba/F3 cell viability, JAK2V617F counter-screen; CellTiter-Glo ATP luminescence; inhibition, % at 5.6 µM; 1.1% of 220,000 active;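 active = inhibition above a per-campaign cutoff, the mean inhibition of all tested compounds plus 3 SD, cut at about 27% in these data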;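 also: 0% = DMSO wells and 100% = JAK Inhibitor I control wells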
aSyn UTR inh – MLPCN primary screen, SNCA 5' untranslated region | alpha-synuclein 5'UTR reporter, inhibitor activity | inhibition, % (tested at 7.5 µM) | 0.82% of 300,000 active | AID 1813; in the data active = inhibition above about 60%; inconclusive = no clear call, values can overlap the other calls;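 also: H4 neuroglioblastoma cells stably carrying SNCA 5'UTR luciferase fusion; 0% = DMSO wells and 100% = positive control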
IEC-6 tox-1 – counter-screen for KLF5 inhibitors: cytotoxicity in IEC-6 cells; IEC-6 cytotoxicity, luminescence viability; inhibition, % at 5 µM; 0.78% of 290,000 active;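 also: 0% = plate median of test compound wells and 100% = cytotoxic reference compound wells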
BaF3 tox 2 – parental Ba/F3 viability inhibition for JAK2V617F counter-screen; inhibition, % at 5.6 µM; CellTiter-Glo luminescence; cells kept alive by added IL-3; shares compounds with Ba/F3 V617F tox; 31% of 580 active;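 active = cell growth inhibition above the hit limit set in the earlier mutant JAK2 cell screen, cut at about 27% in these data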;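 also: plate controls were DMSO-treated cells for no effect and JAK Inhibitor I control wells for full effect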
JAK2V617F confrm – Ba/F3 EpoR-JAK2V617F viability loss, confirmation; shares compounds with Ba/F3 V617F tox; CellTiter-Glo luminescence; inhibition, % at 5.6 µM; 66% of 580 active; AID 1521;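 active = mean inhibition above the hit cutoff derived in the earlier primary screen, cut at about 25% in these data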;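 also: 0% = DMSO-treated cells and 100% = JAK inhibitor I control wells; higher means lower luminescence from reduced cell ATP and viability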
KLF5 confirm – confirmation of KLF5 inhibitors. DLD-1 KLF5 promoter firefly luciferase reporter, luminescence. 79% of 610 active. shares compounds with KLF5 inhibitor. inhibition, % at 4 µM;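 active = inhibition above a set limit taken from the earlier primary screen, cut at about 63% in these data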;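 also: 0% = DMSO wells and 100% = LY294002 at 200 µM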
IEC-6 tox-2 – kills rat IEC-6 cells in KLF5 counter-screen; shares compounds with KLF5 inhibitor; IEC-6 rat intestinal cells, viability luminescence; inhibition, % at 4 µM; 56% of 610 active; AID 1905; in the data active = inhibition above about 23%;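 also: cells exposed to compounds for 48 hours before viability read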
IEC-6 tox confirm – IEC-6 cytotoxicity, confirmation assay | 63% of 1,900 active | shares compounds with IEC-6 tox-1 | IEC-6 rat intestinal epithelial viability, luminescence | inhibition, % at 5 µM | AID 1907;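 also: 0% = vehicle and 100% = reference cytotoxic drug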
The depositor's hits bear a star; ? = inconclusive; nt = no result shown. Sampled rows, rich in hits. Any-hit rate of the full collection: about 2.2%. Rule as the data show it, unless noted: active = inhibition above about 22%; inactive = the rest.

SMILES | APP transl inh | KLF5 inhibitor | Ba/F3 V617F tox | BaF3 tox | aSyn UTR inh | IEC-6 tox-1 | KLF5 confirm | IEC-6 tox-2 | others
CC1(C)CC(=O)C(C(=S)Nc2ccc(F)cc2)=C(NCCN2CCOCC2)C1 | 3 | -10 | 2 | 6 | -9 | -2 | nt | nt
COc1cc(C(=O)N/N=C/c2ccsc2C)cc(OC)c1OC | 96* | 76* | 83* | 85* | 92* | 89* | 86* | 66* | IEC-6 tox confirm=60*
CCN(CC)c1ccc2c(cc1=O)[C@@H](NC)CCc1cc(OC)c(OC)c(OC)c1-2 | nt | 70* | nt | nt | 107* | 85* | 92* | 81* | IEC-6 tox confirm=76*
O=C(NC(NC(=S)N1CCOCC1)C(Cl)(Cl)Cl)c1ccc(Cl)cc1 (configuration not stated) | 10 | 11 | 30* | -1 | 66* | 24* | nt | nt | BaF3 tox 2=31*;JAK2V617F confrm=60*;IEC-6 tox confirm=31*
COc1ccc(NC(=O)c2oc3ccccc3c2NC(=O)c2ccco2)c(OC)c1 | -8 | 1 | 1 | 3 | 11 | 4 | nt | nt
CN(C)c1ccc(C(=O)c2ccc(N(C)C)c3ccccc23)cc1 | 95* | 80* | 94* | 94* | 89* | 97* | 92* | 85* | IEC-6 tox confirm=84*
COc1ccc(Cl)cc1NC(=O)CN(C)CC(=O)Nc1ccccc1N1CCOCC1 | 83* | 66* | 83* | 76* | 112* | 77* | 77* | 57*
O=C(Nc1ccccc1)C1=C(c2ccccc2)S(=O)(=O)CCS1(=O)=O | 87* | 24 | 85* | 1 | 16 | 28* | nt | nt | BaF3 tox 2=66*;JAK2V617F confrm=100*;IEC-6 tox confirm=24*
Cc1nc2oc3ccc(F)cc3c(=O)c2cc1C(=O)NC(C)(C)C | -25 | -22 | 2 | 2 | -76 | 6 | nt | nt
Nn1c(-c2ccc(F)cc2)nc2ccccc2c1=O | nt | -13 | nt | nt | 6 | 8 | nt | nt
CC(C)(C)c1ccc(-c2noc(CCC(=O)NCC3CCCO3)n2)cc1 (configuration not stated) | 60* | 74* | -5 | 5 | 104* | -1 | 67* | 7
COc1ccccc1N(C(=O)CCl)c1cn(C(C)=O)c2ccccc12 | nt | -7 | 75* | -1 | 38 | 57* | nt | nt | BaF3 tox 2=4;JAK2V617F confrm=87*;IEC-6 tox confirm=23*
Cc1ccc(C(=O)Nc2ccc3c(c2)OCCO3)c(Cl)c1 | nt | 78* | nt | nt | 80* | 3 | 38 | 6
O=C(Cc1ccccc1)NN1C(=O)c2ccccc2C1=O | -12 | 2 | 1 | 6 | 17 | 0 | nt | nt
COc1cc(C(=O)NC(=S)N(C)Cc2ccccc2)cc(OC)c1OC | -3 | -23 | 2 | 3 | 2 | 2 | nt | nt
O=c1c(Cl)c(Cl)cnn1Cc1nnc(-c2ccc(Cl)cc2)o1 | 77* | -3 | 34* | -8 | -179 | 35* | nt | nt | BaF3 tox 2=66*;JAK2V617F confrm=81*;IEC-6 tox confirm=17
Cc1ccc(OCCSc2ncnc3nc[nH]c23)cc1 | -100 | -107 | 1 | 7 | -67 | 0 | nt | nt
COc1ccc(NS(=O)(=O)c2ccc(Oc3ncccn3)cc2)cc1 | 17 | 2 | 3 | 5 | 3 | 4 | nt | nt
CC12CCC(=O)N1C(C(=O)NNC(=O)COc1cccc(C(F)(F)F)c1)CS2 (configuration not stated) | nt | nt | nt | nt | 21 | nt | nt | nt
Cn1c2c(c(=O)n(C)c1=O)C(C(F)(F)F)(C(F)(F)F)N=C(c1ccc(Cl)cc1)N2 | 51* | 81* | 95* | 86* | 99* | 37* | 84* | 57* | IEC-6 tox confirm=92*
O=C1c2ccc3c4c(ccc(c24)C(=O)N1CCCCO)C(=O)N(CCCCO)C3=O | 28 | 10 | 32* | 13 | 111* | 29* | nt | nt | BaF3 tox 2=79*;JAK2V617F confrm=91*;IEC-6 tox confirm=37*
COc1cccc(NC(=O)CSc2nc3ccccc3cc2Cc2ccccc2)c1 | -5 | -6 | -3 | 0 | 22 | -6 | nt | nt
CCOC(=O)/C(=C\c1cccc(O)c1)c1nc2sc(C)c(C)c2c(=O)[nH]1 | 12 | -24 | 4 | 5 | -47 | 5 | nt | nt
CC(=O)N(C)C1=C(N2CCOCC2)C(=O)c2ccccc2C1=O | -3 | 85* | 101* | 101* | 76* | -2 | 84* | 15
O=C(CCC1CCCC1)Nc1ccc(C(=O)NCc2cccnc2)cc1 | 29 | -21 | 31* | 20 | 72* | 85* | nt | nt | BaF3 tox 2=30*;JAK2V617F confrm=100*;IEC-6 tox confirm=46*
SMILES | APP transl inh | KLF5 inhibitor | Ba/F3 V617F tox | BaF3 tox | aSyn UTR inh | IEC-6 tox-1 | KLF5 confirm | IEC-6 tox-2 | others
COc1cccc(-c2cc(C(=O)N3CCOCC3)no2)c1 | nt | -112 | nt | nt | -41 | -2 | nt | nt
Cc1ccccc1-c1cc2c(nn1)-c1ccccc1C2=O | -17 | 102* | 91* | 88* | -13 | 102* | -80 | 13 | IEC-6 tox confirm=41*
N#CC(NC(=O)OCc1ccccc1)c1ccccc1 (configuration not stated) | nt | nt | nt | nt | 15 | nt | nt | nt
Cc1ccc2[nH]c3c(c2c1)CCCC3C(N)=O (configuration not stated) | -16 | -37 | -1 | 4 | -25 | -4 | nt | nt
CC(=O)OC[C@H]1O[C@@H](n2ncc(=O)[nH]c2=O)[C@H](OC(C)=O)[C@@H]1OC(C)=O | -7 | 47 | 61* | 26 | 9 | 39* | nt | nt | BaF3 tox 2=53*;JAK2V617F confrm=75*;IEC-6 tox confirm=22*
COC(=O)c1ccc2nc(Nc3nc4ccc(F)cc4s3)sc2c1 | 42 | 94* | -2 | 2 | 75* | 0 | 101* | 16
COc1ccc(CS(=O)(=O)/C(Cl)=C(/Cl)C(=O)Nc2ccc(OC)nc2)cc1 | 84* | 45 | 32* | 5 | -24 | 88* | nt | nt | BaF3 tox 2=99*;JAK2V617F confrm=99*;IEC-6 tox confirm=29*
COc1cccc(/C=N/Nc2ccc(C(=O)O)cc2)c1O | 80* | 100* | 1 | 3 | 113* | -5 | 111* | -7
CCSC1=C(C#N)C(c2ccc(C)s2)CC(=O)N1 (configuration not stated) | -2 | -3 | -2 | 0 | 18 | -1 | nt | nt
Cn1cc(C(=O)N/N=C/c2ccc3c(c2)OCO3)c2ccccc21 | nt | 32 | 48* | 19 | -276 | 53* | nt | nt | BaF3 tox 2=13;JAK2V617F confrm=23;IEC-6 tox confirm=48*
O=C(NCC1CCCO1)c1ccc(Cl)c(S(=O)(=O)N2CCCCC2)c1 (configuration not stated) | nt | -31 | nt | nt | 5 | 3 | nt | nt
CCOC(=O)C(C)(C)Oc1cccc2c1S(=O)(=O)c1ccccc1-2 | nt | nt | nt | nt | -15 | nt | nt | nt
CN1/C(=C\C=C2/C(=O)Oc3ccccc3C2=O)C(C)(C)c2ccccc21 | -52 | 31 | -1 | 7 | -123 | 6 | nt | nt
COc1ccc(C2C(O)C(c3c[nH]c4ccccc34)=NN2C(=O)CCl)cc1 (configuration not stated) | nt | 102* | nt | nt | 108* | 102* | 99* | 101* | IEC-6 tox confirm=100*
O=C(C1=C(O)C(=O)N(CC2CCCO2)C1c1cccc(O)c1)c1ccco1 (configuration not stated) | nt | -3 | nt | nt | -3 | 3 | nt | nt
N/C(CC(=O)NC1CCCCC1)=N\OCC(=O)Nc1ccc(Cl)c(Cl)c1 | nt | -28 | -1 | -6 | 3 | 7 | nt | nt

Assay outcomes as filed in PubChem.
